Measurements published in PubChem BioAssay AID1159580 (chemical genetic matrix, 2015).
Values joined by “and” are separate entries in the source; they are usually repeats but may differ in a detail not shown here. Identical values can stand only once. About 2,000 (36%) of roughly 5,500 compounds were called active. Another 18% or so got no clear call; they are omitted. Cut-off read from the data, not from the text of the source: active = normalized growth mostly below about 0.91 (no sharp cut-off); inconclusive = no clear call, values can overlap the other calls; inactive = mostly above about 0.92. The list shows a part of the results.

Assay: chemical genetic growth profiling, strain panel (AID 1159580);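 note: tested at 20 µM; growth read once vehicle control cultures reached saturation at 30 °C; 1 = growth at the plate median or of vehicle wells; lower values mean less growth of the strain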
Conditions: growth OD

Measured: normalized growth

CC(C(=O)O)c1cccc(C(=O)c2ccccc2)c1 (stereo not drawn)
inactive: S. cerevisiae deletion strains, locus YJR075W, strain HOC1, hits give low values 1 and 1.06 | S. cerevisiae deletion strains, locus YKL009W, strain mrt4, hits give low values 0.982 | S. cerevisiae deletion strains, locus YKL068W, hits give low values 0.971 | S. cerevisiae deletion strains, locus YKL085W, strain MDH1 (second series), hits give low values 0.968 | S. cerevisiae deletion strains, locus YKL085W, strain MDH1, hits give low values 0.968 | S. cerevisiae deletion strains, locus YKL160W, strain elf1, hits give low values 0.978 | S. cerevisiae deletion strains, locus YKL190W, strain CNB1, hits give low values 0.994 | S. cerevisiae deletion strains, locus YKR001C, strain vps1, hits give low values 0.992 | S. cerevisiae deletion strains, locus YKR026C, strain gcn3, hits give low values 0.984 | S. cerevisiae deletion strains, locus YKR091W, strain srl3, hits give low values 0.989 | S. cerevisiae deletion strains, locus YLL001W, strain dnm1, hits give low values 0.984 | S. cerevisiae deletion strains, locus YLL026W, hits give low values 0.982 | S. cerevisiae deletion strains, locus YLL041C, strain sdh2, hits give low values 1.01 | S. cerevisiae deletion strains, locus YLR027C, strain aat2, hits give low values 0.991 | S. cerevisiae deletion strains, locus YLR039C, strain RIC1, hits give low values 0.993 | S. cerevisiae deletion strains, locus YLR058C, strain SHM2, hits give low values 0.997 | S. cerevisiae deletion strains, locus YLR102C, strain apc9, hits give low values 0.974 | S. cerevisiae deletion strains, locus YLR113W, strain HOG1, hits give low values 1.02 | S. cerevisiae deletion strains, locus YLR221C, strain rsa3, hits give low values 1.01 | S. cerevisiae deletion strains, locus YLR258W, strain gsy2, hits give low values 0.987 | S. cerevisiae deletion strains, locus YLR262C, strain YPT6 (second series), hits give low values 0.987 | S. cerevisiae deletion strains, locus YLR262C, strain YPT6, hits give low values 0.968 | S. cerevisiae deletion strains, locus YLR268W, strain sec22, hits give low values 0.972 | S. cerevisiae deletion strains, locus YLR320W, strain mms22, hits give low values 0.971 | S. cerevisiae deletion strains, locus YLR330W, strain CHS5, hits give low values 0.985 | S. cerevisiae deletion strains, locus YLR342W, strain FKS1 (second series), hits give low values 1.01 | S. cerevisiae deletion strains, locus YLR342W, strain FKS1, hits give low values 1 | S. cerevisiae deletion strains, locus YLR357W, strain rsc2, hits give low values 0.933 | S. cerevisiae deletion strains, locus YLR370C, strain arc18, hits give low values 0.979 | S. cerevisiae deletion strains, locus YLR371W, strain rom2, hits give low values 0.978 | S. cerevisiae deletion strains, locus YLR384C, strain iki3, hits give low values 0.963 | S. cerevisiae deletion strains, locus YLR418C, strain cdc73, hits give low values 0.971 | S. cerevisiae deletion strains, locus YML016C, strain PPZ1, hits give low values 0.996 | S. cerevisiae deletion strains, locus YML032C, strain rad52, hits give low values 0.996 | S. cerevisiae deletion strains, locus YML120C, strain ndi1, hits give low values 0.994 | S. cerevisiae deletion strains, locus YML124C, strain tub3, hits give low values 0.971 | S. cerevisiae deletion strains, locus YMR058W, strain fet3, hits give low values 0.995 | S. cerevisiae deletion strains, locus YMR078C, strain ctf18, hits give low values 0.959 | S. cerevisiae deletion strains, locus YMR125W, strain sto1, hits give low values 0.991 | S. cerevisiae deletion strains, locus YMR129W, hits give low values 0.981 | S. cerevisiae deletion strains, locus YMR205C, strain PFK2, hits give low values 0.985 | S. cerevisiae deletion strains, locus YMR223W, strain ubp8, hits give low values 0.976 | S. cerevisiae deletion strains, locus YMR231W, strain pep5, hits give low values 0.985 | S. cerevisiae deletion strains, locus YMR307W, strain GAS1, hits give low values 0.995 | S. cerevisiae deletion strains, locus YNL067W, strain RPL9B, hits give low values 1.04 | S. cerevisiae deletion strains, locus YNL071W, strain lat1, hits give low values 0.997 | S. cerevisiae deletion strains, locus YNL175C, strain NOP13, hits give low values 1.02 | S. cerevisiae deletion strains, locus YNL183C, strain NPR1, hits give low values 0.955 | S. cerevisiae deletion strains, locus YNL197C, strain WHI3, hits give low values 0.992 | S. cerevisiae deletion strains, locus YNL209W, strain ssb2, hits give low values 0.999 | S. cerevisiae deletion strains, locus YNL224C, strain SQS1, hits give low values 0.997 | S. cerevisiae deletion strains, locus YNL233W, strain BNI4, hits give low values 1.05 | S. cerevisiae deletion strains, locus YNL248C, strain rpa49, hits give low values 0.968 | S. cerevisiae deletion strains, locus YNL250W, strain rad50, hits give low values 0.927 | S. cerevisiae deletion strains, locus YNL271C, strain bni1, hits give low values 0.956 | S. cerevisiae deletion strains, locus YNL298W, strain CLA4, hits give low values 0.973 | S. cerevisiae deletion strains, locus YNL307C, strain MCK1, hits give low values 0.978 | S. cerevisiae deletion strains, locus YNL322C, strain KRE1 (second series), hits give low values 0.953 | S. cerevisiae deletion strains, locus YNL322C, strain KRE1, hits give low values 0.994 and 1.03 | S. cerevisiae deletion strains, locus YNR049C, strain mso1, hits give low values 0.995 | S. cerevisiae deletion strains, locus YNR052C, strain pop2, hits give low values 0.958 | S. cerevisiae deletion strains, locus YOL006C, strain TOP1, hits give low values 1.06 | S. cerevisiae deletion strains, locus YOL012C, strain htz1 1.22 | S. cerevisiae deletion strains, locus YOL147C, strain pex11, hits give low values 0.977 | S. cerevisiae deletion strains, locus YOR001W, strain rrp6, hits give low values 1 | S. cerevisiae deletion strains, locus YOR061W, strain CKA2, hits give low values 1 | S. cerevisiae deletion strains, locus YOR069W, strain VPS5, hits give low values 0.987 | S. cerevisiae deletion strains, locus YOR070C, strain gyp1, hits give low values 0.985 | S. cerevisiae deletion strains, locus YOR080W, strain dia2, hits give low values 0.996 | S. cerevisiae deletion strains, locus YOR083W, strain WHI5 (second series), hits give low values 1.02 | S. cerevisiae deletion strains, locus YOR083W, strain WHI5, hits give low values 0.918 | S. cerevisiae deletion strains, locus YOR106W, strain vam3, hits give low values 0.963 | S. cerevisiae deletion strains, locus YOR136W, strain idh2, hits give low values 0.988 | S. cerevisiae deletion strains, locus YOR144C, strain elg1, hits give low values 0.98 | S. cerevisiae deletion strains, locus YOR184W, strain ser1, hits give low values 0.977 | S. cerevisiae deletion strains, locus YOR231W, strain MKK1, hits give low values 1.04 | S. cerevisiae deletion strains, locus YOR265W, strain rbl2, hits give low values 0.999 | S. cerevisiae deletion strains, locus YOR270C, strain vph1, hits give low values 1 | S. cerevisiae deletion strains, locus YOR290C, strain snf2, hits give low values 0.985 | S. cerevisiae deletion strains, locus YOR316C, strain cot1, hits give low values 0.968 | S. cerevisiae deletion strains, locus YPL051W, strain arl3, hits give low values 0.966 | S. cerevisiae deletion strains, locus YPL055C, strain LGE1, hits give low values 1.1 | S. cerevisiae deletion strains, locus YPL078C, strain atp4, hits give low values 0.972 | S. cerevisiae deletion strains, locus YPL106C, strain sse1, hits give low values 0.962 | S. cerevisiae deletion strains, locus YPL240C, strain hsp82, hits give low values 0.994 | S. cerevisiae deletion strains, locus YPL241C, strain CIN2, hits give low values 0.993 | S. cerevisiae deletion strains, locus YPL256C, strain CLN2, hits give low values 1.02 | S. cerevisiae deletion strains, locus YPR119W, strain clb2, hits give low values 0.963 | S. cerevisiae deletion strains, locus YPR141C, strain kar3, hits give low values 0.973 | S. cerevisiae deletion strains, locus YPR163C, strain tif3, hits give low values 0.979 | S. cerevisiae deletion strains, locus YPR167C, strain met16, hits give low values 0.977 | S. cerevisiae deletion strains, strain wtn01, hits give low values 0.971 | S. cerevisiae strains, strain wild type, hits give low values 1
